Compound activity (PubChem)
The list is not random: actives were taken first. Their share in the collection is about 6.5%.
Vaccinia mCherry: qHTS for Stage-Specific Inhibitors of Vaccinia Orthopoxvirus: mCherry Reporter Primary qHTS. Potency, µM (highest dose often 36.5 µM), without a hit: at the top dose activity change, negative = inhibition, actives largely listed as inhibitors. Vaccinia virus mCherry reporter infection, fluorescence. actives 0.63% (n = 310,000); calls by dose curve; tested in A549 cells; further: potency means the concentration at half of the fitted maximal effect; nearly all actives have a fitted effect of over 35% in size
LASV entry inh: qHTS for Inhibitors of binding or entry into cells for Lassa Virus; actives 1.2% (n = 300,000); Lassa virus pseudotype entry inhibition, cell reporter; Potency, µM (series often up to 37.9 µM), for the others: top-dose activity change, negative = inhibition, usual class: inhibitors; calls by dose curve; tested in HEK293 cells; further: potency means the concentration at half of the fitted maximal effect; nearly all actives have a fitted effect of over 50% in size
MARV entry inh: qHTS for inhibitors of binding or entry into cells for Marburg Virus; Marburg virus pseudotyped entry inhibition, cell reporter; Potency, µM (doses to about 37.8 µM), inactives show at the top dose activity change, negative = inhibition, usual class: inhibitors; actives 1.8% (n = 300,000); calls by dose curve; tested in HEK293 cells; further: potency means the concentration at half of the fitted maximal effect
FMDV antiviral: High Throughput Screening for Foot and Mouth Disease Virus Antivirals. FMDV antiviral cell-based qHTS. Potency, µM (highest dose often 57.9 µM), inactives show at the top dose activity change, negative = inhibition, usual class: inhibitors. actives 1.2% (n = 410,000). AID 1159524, 2015; calls by dose curve; tested in HEK293T cells; further: read-out not given here; potency means the concentration at half of the fitted maximal effect; nearly all actives have a fitted effect of over 45% in size
HCMV antiviral: qHTS Assay for inhibitors of the human cytomegalovirus (HCMV); AID 1259415, 2018; activity change, negative = inhibition, % at 57.5 µM; HFF cells, HCMV-luciferase reporter, 72 h; hits give low values; actives 4.5% (n = 410,000); in the data active means activity change below about -60%; inconclusive means no clear call, values can overlap the other calls; inactive means above about -39%
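HFF cells seeded 16 h at 37C, treated with compounds, infected with luciferase-reporter HCMV at MOI 1 PFU/cell; luciferase read at 72 h post infection, normalized to buffer-only and Salinomycin controls.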
Vaccinia Venus: qHTS for Stage-Specific Inhibitors of Vaccinia Orthopoxvirus: Venus Reporter Primary qHTS | actives 0.46% (n = 330,000) | Potency, µM (series often up to 36.5 µM), for inactives: at the highest dose activity change, negative = inhibition, usual class: inhibitors | Vaccinia virus Venus reporter expression, fluorescence | AID 720580, 2013; calls by dose curve; tested in A549 cells; further: potency means the concentration at half of the fitted maximal effect; nearly all actives have a fitted effect of over 30% in size
Active calls of the source: *; i = inactive; ? = inconclusive; · = no result given; [ ] = another dose, or the depositor's remark. On the % scale 0 is the no-effect control and ±100 the full control effect.

SMILES | Vaccinia mCherry | LASV entry inh | MARV entry inh | FMDV antiviral | HCMV antiviral | Vaccinia Venus
O=C(NCC1CC1)C1=COC2=NC(=O)N(Cc3cccc(Cl)c3)CCN12 | · | · | · | · | -6.9 | ·
CCn1cc(C(=O)NCCCN2CCCC(C)C2)c(=O)c2cc(S(=O)(=O)N3CCc4ccccc4C3)ccc21 (stereo unspecified) | -18.7% | ? | ? | -15.9% | -73.7* | ?
O=C(C1CCN(S(=O)(=O)c2cccnc2)CC1)N1CCN(c2ccc(Cl)cc2)CC1 | · | · | 4.2% | ? | -90.0* | ·
COc1ccc(-c2c(C)oc3ccc(C)cc23)cc1 | · | 0.3% | -20.3% | -7.8% | -39.8 | ·
COc1ccc(-n2c(C)cc(/C=N/Nc3nc(N4CCOCC4)nc(N4CCOCC4)n3)c2C)cc1 | -13.8% | ? | 7.31µM* | ? | -33.1 | -10.4%
COc1ccc(Nc2nc(N3CCN(S(=O)(=O)N(C)C)CC3)nc3ccccc23)cc1 | · | · | · | -17.3% | -84.7* | ·
O=C(NC1CCCCC1)N1CC(=O)N2[C@H](CO)[C@@H](c3ccc(Br)cc3)[C@@H]2C1 | · | · | · | · | -18.4 | ·
Cc1ccc(C(=O)N2N=C(c3ccc(Br)cc3)CC2c2ccccc2O)cc1 (stereo unspecified) | -25.6% | 12.6µM* | -29.5% | 23.2% | -62.1* | ?
COc1cccc(-c2cc3c(Nc4ccc(OC)cc4C)nccc3n2C)c1 | · | · | · | · | -2.2 | ·
COC(=O)c1ccc(OCC2c3cc(OC)c(OC)cc3CCN2C(=O)c2ccco2)cc1 (stereo unspecified) | · | 4.11µM* | ? | ? | 91.3 | ·
CSc1nc(N)nc2c1ncn2CC(=O)N1CCN(c2ccccn2)CC1 | -5.4% | · | · | -20.3% | -1.5 | -16.8%
COc1ccc(NC(=O)c2cc3c(-c4ccc(OC)c(OC)c4)nn(C)c3s2)cc1OC | · | 13µM* | 13µM* | -24.6% | -96.6* | ·
Cc1nc2ccccc2n1Cc1ccccc1 | · | · | · | -21.2% | -36.0 | ·
C=CCC[C@H](Cc1ccc(F)cc1)C(=O)OC[C@@H](Cc1c[nH]c2ccccc12)NC(=O)[C@@H](CC=C)CC(=O)N(CCO)Cc1ccccc1 | 12.6µM* | · | · | ? | 39.5 | 11.2µM*
O=S(=O)(Nc1cccnc1)c1ccc(C2CCCCC2)cc1 | ? | 21.4% | ? | -30.6% | -65.7* | ?
O=C(Nc1ccc2c3c(cccc13)CC2)c1cccc([N+](=O)[O-])c1 | -18.0% | -12.9% | ? | -15.6% | -60.8* | -6.4%
O=C(NC1CCCC1)C(c1ccccc1F)N(C(=O)c1ccco1)C1CCCC1 (stereo unspecified) | · | -2.1% | -22.8% | -26.7% | -20.6 | -5.5%
O=C(CCCN1C(=O)/C(=C/c2ccccc2Cl)SC1=S)Nc1ccccn1 | 0.0% | ? | ? | ? | -97.0* | 2.2%
COc1ccc(CCNc2nc(-c3ccncc3)cs2)cc1OC | -18.7% | · | · | ? | -25.7 | -7.6%
CN(C)S(=O)(=O)c1ccc2c(c1)Cc1cc(S(=O)(=O)N(C)C)ccc1-2 | -16.1% | -0.2%[46.1 µM] | -6.5%[46.1 µM] | -19.0% | -35.5 | -22.3%
O=S(=O)(Cc1noc(-c2ccccc2Cl)n1)c1ccccn1 | -0.7% | ? | ? | 33.6% | 110.8 | -20.2%
O=C(NCc1cccnc1)c1ccc(COc2ccccc2Br)cc1 | i | ? | ? | ? | -76.5* | -20.7%
Cc1cc(C)c(CN2CCN(C(=O)Cn3cnc(C(=O)Nc4ccc(C)c(C)c4)n3)CC2)c(C)c1 | -22.0% | · | -3.5% | ? | -101.7* | ?
O=C(NCCc1ccccc1)C(=O)NCC(c1cccnc1)N1CCN(c2ccccc2F)CC1 (stereo unspecified) | -22.9% | -3.3%[46.1 µM] | · | ? | -36.8 | ?
O=c1oc(Cl)c(Cl)c2c1CCCC2 | · | · | -27.8% | · | · | ·
SMILES | Vaccinia mCherry | LASV entry inh | MARV entry inh | FMDV antiviral | HCMV antiviral | Vaccinia Venus
Cc1ccc(NC(=O)CSc2nc(=O)n(Cc3cccnc3)c3c2CCC3)cc1F | -24.1% | -3.8%[46.1 µM] | · | -27.7% | -17.1 | -18.4%
COc1ccc(NC(=O)CSc2n[nH]c(C)c2[N+](=O)[O-])cc1 | · | · | · | 0.3% | -30.1 | ·
CCCOc1ccc(/C(O)=C2\C(=O)C(=O)N(CCN(C)C)[C@H]2c2ccncc2)cc1 | · | · | 20.1% | · | · | ·
CCOc1cc(/C=N/NC(=O)c2ccc(CN3CCOCC3)cc2)ccc1OCc1ccccc1 | i | ? | ? | 22.4µM* | -72.7* | -12.2%
C/C(=N/Nc1ccnc2cc(Cl)ccc12)c1ccc(N)cc1 | 8.91µM* | · | · | 29.4% | -32.1 | ?
Cc1ccc2nc(SCC(=O)OCc3ccccc3)nc(=O)n2c1 | -11.3% | 3.3% | -7.1% | 9.7% | -27.5 | -23.4%
CC1CCN(C(CC(=O)c2ccccc2)C(=O)c2ccccc2)CC1 (stereo unspecified) | -3.6% | ? | ? | -16.8% | -86.0* | 22.4%
CC(C)N(C(=NCc1ccccc1)NC(=O)c1ccccc1)C(C)C | i | · | · | 47.3% | -88.7* | -13.1%
CCOC(=O)COc1c(Cl)cc(C2NC(=S)NC(c3ccccc3)=C2C(C)=O)cc1OCC (stereo unspecified) | -16.4% | -0.3% | -6.3% | -7.4% | -60.3* | -14.8%
CC(SCc1ccccc1)C(=O)Nc1ccc(F)cc1 (stereo unspecified) | -23.0% | 25.2%[46.1 µM] | -7.7%[46.1 µM] | -15.0% | ? | 5.2%
CC(C)CC1C(=O)N(Cc2cn(Cc3ccco3)nn2)CCS(=O)(=O)N1Cc1ccc(-c2ccc(F)nc2)cc1 (stereo unspecified) | -9.3% | ? | · | -23.0% | -6.2 | -24.1%
COc1ccc(-c2csc(NC(=O)COC(=O)Cc3ccccc3)n2)cc1OC | · | 3.6% | -1.5% | · | · | ·
O=S(=O)(CCSc1nc2ccccc2s1)c1nc2ccccc2s1 | · | ? | ? | 8.91µM* | -85.4* | ·
Cc1cc(Br)cc2c(C(=O)NCC3CCCO3)cc(-c3cccs3)nc12 (stereo unspecified) | -15.3% | -11.7% | -8.0% | 8.7% | -9.5 | -14.8%
CC(C)OC(=O)c1ccc(NC(=O)c2ccccc2)cc1 | -24.0% | ? | ? | -14.9% | -14.1 | -21.2%
C=C1C(C)C2C(Cc3ccccc3)NC(=O)C23C(OC(C)=O)C=CC(C)(O)CC(C)CC=CC3C1O (stereo unspecified) | ? | 2.24µM* | 3.98µM* | -12.9% | -28.1 | ?
Cc1nn(C)cc1CN1CCOc2ccc(C(C)(O)COc3ccccc3)cc2C1 (stereo unspecified) | -3.7% | · | · | -9.8% | · | ?
CCOC(=O)[C@H](c1ccccc1)N1CCN(c2ccc(OC)cc2)CC1 | · | · | 1.0% | · | · | ·
Cc1ccccc1C(=O)Nc1ccccc1N1CCN(C(=O)c2ccccc2)CC1 | -14.1% | ? | ? | -17.4% | -73.3* | -8.2%
CCc1noc(C)c1C(=O)Nc1ccc(C)c(S(=O)(=O)N2CCCCCC2)c1 | -7.7% | -28.1% | ? | 28.2µM* | -37.9 | -20.6%
Cc1ccc2c(c1)-c1c(cnn1CC(=O)Nc1ccccc1N1CCN(C)CC1)CO2 | i | ? | 9.2µM* | -21.3% | ? | -0.2%
COc1cc(C2c3c(-c4cc(C)ccc4O)n[nH]c3C(=O)N2Cc2cccnc2)cc(OC)c1OC (stereo unspecified) | -14.4% | ? | 1.2%[46.1 µM] | 0.0% | -10.4 | -8.6%
CN(CCO)c1cc(N(C)CCO)c([N+](=O)[O-])cc1[N+](=O)[O-] | -8.5% | 11.3%[46.1 µM] | 7.7%[46.1 µM] | -1.6% | -35.2 | -9.4%
O=C(Cc1ccccc1[N+](=O)[O-])c1ccccc1 | · | · | · | · | -5.8 | ·
Cc1cc(N2CCCC(C(=O)Nc3cccc4ccccc34)C2)n2ncnc2n1 (stereo unspecified) | -13.4% | -21.6% | -14.7%[46.1 µM] | ? | -69.2* | -6.4%
